# Reference: the supplement of paper PMC12632987
# T1: FBXL12, Q9NXK8
# T1 chain: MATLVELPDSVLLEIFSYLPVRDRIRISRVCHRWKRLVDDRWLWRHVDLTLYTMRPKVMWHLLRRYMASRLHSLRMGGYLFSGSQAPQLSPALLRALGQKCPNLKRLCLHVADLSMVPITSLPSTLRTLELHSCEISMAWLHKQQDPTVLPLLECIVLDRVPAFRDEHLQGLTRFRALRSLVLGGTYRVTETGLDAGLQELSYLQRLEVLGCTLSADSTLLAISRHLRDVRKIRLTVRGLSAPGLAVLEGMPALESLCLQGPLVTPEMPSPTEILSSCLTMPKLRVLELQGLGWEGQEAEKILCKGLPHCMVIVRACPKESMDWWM
# Molecular target: T1, FBXL12, Q9NXK8
# Test: median log2 fold change of GCK-ALFA target abundance (FLAG IP / Myc IP barcode read proportion) (log2 ratio); each designed protein is fused to an ALFA-tag nanobody in HEK293 cells to bring the named protein to FLAG-tagged glucokinase (GCK); Myc marks an untargeted standard; higher = target protein stabilised (more abundant)
# Details: target protein: 3xFLAG-MCP-GCK-ALFA reporter; HEK293 landing pad (RPLP)
# Description: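 LABEL-seq trans screen in HEK293 landing-pad cells. Each de novo designed 100-aa effector handle, binding the indicated effector (E3 ligase, DUB or autophagy protein), is fused to a constant NbALFA target handle and induced with 2 ug/mL doxycycline. A FLAG-MCP-GCK-ALFA target and a Myc-MCP standard reporter were transfected, and after 48 h circRNA barcodes were recovered by anti-FLAG and anti-Myc IP and sequenced. The value is the median across barcodes (at least 3 per design) of log2(FLAG/Myc read-proportion ratio), with the two transfection replicates pooled. Negative values mean degradation and positive values mean stabilisation of the target.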
row,Binder,median log2 fold change
1,FBXL12_hotspot_9_112 (protein) MTVILGVYAETEEELRRKLERALEYAEAALEAGWEVHIVVGAATPELAEAARRLLEEELGERVAELRARGAVIRVEETFEAARARREEIREEIERRAEEE,-0.276
2,FBXL12_hotspot_9_113 (protein) RILVLSAFAETKEEAEEKLARIREWARAAAAAGWDVIIVVAASTEEVAEYARRLLEELEAELRAAYPDVRVRVDVRLTREEAEETKARLLAEALEEEDRR,-0.106
3,FBXL12_hotspot_9_114 (protein) RVLVLSFFAETREEAERELARMEEWARAALAAGWDVLIVVAAATEEVAAHARELLARMEAALRAAYPDRRVRVAVALTREAAAAAKAALLAELLAEADAA,-0.157
4,FBXL12_hotspot_9_115 (protein) RTILVVASANTVERVRSTLETALKISIGLAEAGHKVILLIAAATEEVLEKAKELLETELKPLVEKLKELGVEVKEPVLYEEAEPLKEEILEEIDEEEEEE,0.00902
5,FBXL12_hotspot_9_116 (protein) KTVVVLARALRVETVESTLRTALEIAIGLAKAGVKVHLVIGAADEEVLAKARELLATRLAPLVEEARALGVEVHEPALYEEAEALVEEILEEIDEEEEEE,0.0101
6,FBXL12_hotspot_127_8 (protein) SDIEVRVSVPTYQSYRYAVAILLEMLKIDVKNGGKNVEKLLEQLKALMEDAAKHLPKEDVLELLDEAIKSLKELKKESPEHKELFDKAIKYLEKLRKEVE,-0.133
7,FBXL12_hotspot_9_117 (protein) KTVIIGVVAATPEAARSTLAVAREIARGLAEAGIKVHVIMAASSEETREEVLAIFREAGAEIQAELADKGVKVRVAETMEEYERLKAEVLEEIDREEEEE,0.0889
8,FBXL12_hotspot_9_118 (protein) RVLVISEYVRSEAEVEPAIARALAYARAAADAGWRVIVVISAASPAIAAHARRLLATRYGEEVAELRARGARIVVRDSRAAAEAEKARLLAEALAAEDAA,-0.563
9,FBXL12_hotspot_9_119 (protein) KVLVIYERIENPEDVEPAIERAIEYARAAAEAGWKVIVVFSAANPEIAEHTRRLLETRFGEEVAELEARGARIVVRDNEEEAEETKERLLREALEEEDRE,0.0418
10,FBXL12_hotspot_9_120 (protein) RIVVIHEFLESLEDVGPRLTRAVDIAETAADAGWKVILVFSAASPEVAAAARRYLAEELGERVAALEARGAVIRVAESREEAERIKRELLEEALREEDEA,-0.0369
11,FBXL12_hotspot_9_121 (protein) RIVVIRQFIESEEEVGPTVRRAVAYARAAADAGWRVIIVISAASPEVAEAARRVLEEELGEEVAELRARGARIVVTSSREEAERKKAELLEAALAEEDAA,-0.228
12,FBXL12_hotspot_9_122 (protein) RIVVISEFVESPEEVEPVVRRAVEYAEAAAAAGWRVIIVIAAASPEVAEHARRVLEERFGERVARLRAAGARIEVRASREEAERAKRELLEEALAEEDAA,0.0626
13,FBXL12_hotspot_9_123 (protein) MIVVIRENVKREEDIEPALRRAVAYAEAAAEAGWRVILVFSASSEELKEKAKEILETKLGERVARLKARGARIVVTATEEEAERKKRELLEEALREEDEA,-0.0307
14,FBXL12_hotspot_9_124 (protein) MHVIISQYAETEEEARRQIERALEYAKAAAEAGWKVTVIFSASTEELKEFIEELLETEYAEEVAELKAKGVEIHVVETEEEAERLKEEILEEIEEEAEEE,-0.161
15,FBXL12_hotspot_9_125 (protein) RHVIISVTARTEEELREKIDRALDYAEAAAAAGWKVHLIVSGLSPELLAAAKELLATEHAERVAALKAAGAEIHLKETVEEGEALKAEILAEIEEEAERE,0.23
16,FBXL12_hotspot_134_9 (protein) RTVVVIVSANGVSDAQARAAVDRAETIIAGLRAAGHRVLFVLVLSLADAAVGDALVARARAAAAAHGAEVVAAENVPAADFEAVLAAARARALARLDELE,0.11

row,Binder,median log2 fold change
1,FBXL12_hotspot_141_10 (protein) RGLVIVIATAAVPEEVRAAVRAAAREAAAAAGVALRFEEAEDEEAAEELRERLLAEAEEEGYDAVGVLVLTSPEMSAERAIAYVRALVAFVAARVARLEA,-0.0786
2,FBXL12_hotspot_141_11 (protein) KGLLIVIMTSSIPEEKREEIKKHAEEAAKKAGIELIFEVAENEEEAEKIKEELLKEAEEKGYDVIGVLTVTDPNMDVERVKAYVEALVEWIKAKLEQLKA,0.126
3,FBXL12_hotspot_147_12 (protein) REMTVVVQLGSSAESTAAYAAEVVLGLAQAGVDRIRVVVRTRDHEQALLAARELARADARAPASVTIELTFEGLTPEQVAEALAVYAETLAAERARLAAA,-0.623
4,FBXL12_hotspot_147_13 (protein) REVTVVVQLGAQAESTARYAAELVVGLGEAGVGRIRVVVRSARLEDALLAARELARAVARLPESVEVEVTFEGLSPEDVARARAVYEATLAAERAAQAAA,-0.0622
5,FBXL12_hotspot_147_14 (protein) MKVTIRVVLEEGSETTVEMAIELAKGLHEAGVEEIRVEVEARDPEVALAAAERLAVEIGRGADVAEIRAFDRETGELLRRLDREEIRRIRAAAEEAEAAA,0.119
6,FBXL12_hotspot_147_15 (protein) MEVTIRVVLGPGSESTVETAIALAAGLHEAGVEKIRIEVEAEDPEEALRAAERLAVEVGRKADVDEILAYDSRTGELLKRLDREEIKEIREEAERREREA,0.23
7,FBXL12_hotspot_162_16 (protein) MKRLLILSFVIKATESPEEAKKRLKQFEEYALEMIEEALKNPEFKVVVVLASDGSPEDLEWVKEAAKRIKEKFPEVEVEVFETGEAAEKRIEELEEEAER,-0.0487
8,FBXL12_hotspot_16_17 (protein) RDIVVVVGLLTAERVRSTLERAAEIVEGLRAAGVDRINVVIYAETEEAWAELERLEPTIVARIRAAVAAAGGELHIHRTREEAEKTREEILAEIDEEEEA,0.0399
9,FBXL12_hotspot_16_18 (protein) REIIVVVGLLEAERVESTLTTARDIVAGLREAGVDRVDVVIYTETPEAAAKLAELRPTIVAAIEAEVAAAGGRLSVHDTREAAEATREAILAEIDEREAA,0.0965
10,FBXL12_hotspot_16_19 (protein) KDIILSVGVEEAERVEPSLELALEIVKGLKEAGVDRINVVIYAETEEAYKKIEELKDTILKEIEEAVKEAGGKLSVHKTKEAAEKEIERILEEIDKREEE,-0.0797
11,FBXL12_hotspot_16_20 (protein) KIMIIRVVAGTEEEARSSVETAKKIAIGLMEAGVDAIILEAIAEKEELLPFLKELVEEKEKELREAAKKYGAKLRILVGTLDDLEELRAQAEAIAAELEA,-0.134
12,FBXL12_hotspot_16_21 (protein) KIMIIKVVAPTEEAARSGIETATKIAKGLMEAGVDAIILLAVAEEEALLPFLEELVEKHKEELEEAAKKYGAKLKVIVGTRADLAALEAEAEAIAAELEA,-0.165
13,FBXL12_hotspot_16_22 (protein) KIMIIKVVAATPEAARGTIETATKIAKGLMEAGVDAVILQAVAEKEEILPFLKELVEEKEKELKEVAKKYGSKLEVFVGTAADLEELEKEVKEKEKELEA,0.0857
14,FBXL12_hotspot_16_23 (protein) KIMVVRVRGRTPEELRPTLDRAVEIAIGLMKAGVDAIIFVAVVERAEDLPAVEALVAERRAALEAAAKEHGSKLEVVVGVAADEEAVEARVKALEEELEA,0.127
15,FBXL12_hotspot_16_24 (protein) PVRILVIRQASTQRTPEGVAYQREAAVAAARAGMDAVILVGLAEREEDVPEMEALVADFEAAVRAANPDIIVEGAVARTEEEAEALKAALLARVEARLAA,0.171
16,FBXL12_hotspot_186_25 (protein) QRIEVRVSFSEDLEQARAGLELAIGLLEALLARGLIESAASLARSTVRAARELAARTDDEEVKRLLAEGLERIAEILRKHPELAEELEEVERAAREIRER,0.0938
